Source: PubChem BioAssay
An excerpt weighted towards active compounds, which were near 8.8% of everything screened.
HttQ103 aggreg = qHTS Multiplex Assay to Identify Dual Action Probes in a Cell Model of Huntington: Aggregate Formation (GFP). PC12 HttQ103-GFP aggregates, Acumen cytometry, 40 h. Potency, µM (highest dose often 46.1 µM), actives largely listed as inhibitors. 220,000 tested, 1.1% active; further: nearly all actives have a fitted effect of over 60% in size
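Ecdysone-promoter PC12 model expressing HTT exon 1 Q103 fused to GFP, induced by tebufenozide at 100 nM final. Compounds titrated; aggregates sized 1–25 µm scored on a 488 nm laser cytometer.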
HTT cytoprotect = qHTS Multiplex Assay to Identify Dual Action Probes in a Cell Model of Huntington: Cytoprotection (ATP); PC12 HTT-Q103 induced, cytoprotection, ATP luminescence, 40 h; Potency, µM (titrated, usually from 56.4 µM), hits mostly activators; 230,000 tested, 0.14% active; further: nearly all actives have a fitted effect of over 45% in size
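Huntington model: PC12 line, ecdysone-inducible HTTQ103 exon1–GFP, tebufenozide 100 nM. Test articles in a dose series. Endpoint luminescence from cellular ATP.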
ALDH1A1 block = qHTS Assay for Inhibitors of Aldehyde Dehydrogenase 1 (ALDH1A1); Purified ALDH1A1, NADH fluorescence, propionaldehyde substrate; Aldehyde dehydrogenase 1A1 (Homo sapiens), P00352; 220,000 tested, 7.3% active; Potency, µM (top dose mostly 75.3 µM), hits mostly inhibitors; active means well fitted inhibition curve with a large enough effect, not every such curve was filed as active; inconclusive means small, poorly fitted or top-dose-only effect, or another doubt; inactive means no such curve, though single readings can be large or run the other way
HPGD block = qHTS Assay for Inhibitors of HPGD (15-Hydroxyprostaglandin Dehydrogenase); AID 894, 2007; purified HPGD, NADH fluorescence kinetic, PGE2 substrate; 150,000 tested, 4.3% active; Potency, µM, most hits filed as inhibitors; active means well fitted inhibition curve with a large enough effect, not every such curve was filed as active; inconclusive means small, poorly fitted or top-dose-only effect, or another doubt; inactive means no such curve, though single readings can be large or run the other way
Target sequence (P15428 whole entry, looked up): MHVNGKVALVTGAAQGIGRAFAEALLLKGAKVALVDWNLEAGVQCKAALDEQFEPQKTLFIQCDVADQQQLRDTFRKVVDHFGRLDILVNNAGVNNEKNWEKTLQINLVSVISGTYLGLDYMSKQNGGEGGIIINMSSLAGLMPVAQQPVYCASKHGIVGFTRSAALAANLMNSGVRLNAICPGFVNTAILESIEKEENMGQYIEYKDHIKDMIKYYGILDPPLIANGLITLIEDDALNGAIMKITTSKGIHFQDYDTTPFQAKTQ
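NADH formation kinetics: reaction with 30 uM PGE2 and 1 mM NAD+ (final), 20 nM enzyme, Tris-HCl pH 8 with Tween 20, after 15 min compound preincubation at room temperature. Fluorescence change, last versus first of five reads.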
Lamin A splicing = qHTS Assay for Modulators of Lamin A Splicing | Potency, µM (titrated, usually from 46.1 µM), most hits filed as inhibitors | HeLa LMNA splicing GFP/RFP minigene ratio, 48 h | AID 1487, 2009 | 200,000 tested, 0.01% active; active means well fitted inhibition curve with a large enough effect in the signal ratio, with a control signal flat, not every such curve was filed as active; inconclusive means small, poorly fitted or top-dose-only effect, or effect the other way, or a change in a side signal; the % refers to the signal ratio
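S3 HeLa stable clones carrying a lamin A-EGFP splicing minigene plus DsRed2 were seeded at 600 cells/well in Opti-MEM with 2% FBS, pin-dosed and incubated 48 h at 37°C. Acumen cytometry (488 nm) gave the GFP/RFP total-intensity ratio.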
Each line names hits and unclear results; the compound was inactive in the other large screens. Unless noted, the call rests on the fitted dose curve; in most records, active means well fitted curve in the direction sought with a large enough effect; inconclusive means small, poorly fitted or top-dose-only effect, or another doubt; inactive means no such curve, though single readings can be large; an effect the other way counts as inactive or inconclusive.

Cc1ccc2cc(CN(Cc3ccc(F)cc3)Cc3nnnn3C3CCCC3)c(=O)[nH]c2c1	HttQ103 aggreg 25µM, ALDH1A1 block 14µM
Cc1cc(C)cc(C(=O)/C=C2\NC(=O)CS2)c1	HPGD block inconclusive
COc1ccc(NC(=O)C(C)NS(=O)(=O)c2ccccc2)cc1Cl (stereo unspecified)	ALDH1A1 block inconclusive
O=C(NC(NC(=S)Nc1c(Cl)cccc1Cl)C(Cl)(Cl)Cl)c1cccc([N+](=O)[O-])c1 (stereo unspecified)	ALDH1A1 block 18µM, Lamin A splicing inconclusive (no result: HTT cytoprotect)
COc1ccc(Cl)cc1NC(=O)CNCC(c1ccccc1)N(C)C (stereo unspecified)	ALDH1A1 block inconclusive (no result: HPGD block, Lamin A splicing)
CCCCCCCCCCCCCCCCCC(=O)OC(CC(=O)O)C[N+](C)(C)C (stereo unspecified)	Lamin A splicing inconclusive (no result: HttQ103 aggreg, HTT cytoprotect)
COc1ccc(NC(=S)NC(NC(=O)c2ccc(Cl)cc2Cl)C(Cl)(Cl)Cl)c([N+](=O)[O-])c1 (stereo unspecified)	HttQ103 aggreg inconclusive, ALDH1A1 block 22µM, Lamin A splicing inconclusive
CCOC(=O)NC(NC(=S)Nc1ccccc1OC)C(Cl)(Cl)Cl (stereo unspecified)	none
CC1(C)NC(C)(C)c2nonc2/C1=N\O	ALDH1A1 block 12.6µM
Cc1cc(C(=O)CSc2nnc(-c3ccco3)o2)c(C)n1-c1ccc2c(c1)OCCO2	HttQ103 aggreg 8.9µM
CCN(CC)C(=O)Cn1cc(SCC(=O)NCc2ccco2)c2ccccc21	HTT cytoprotect inconclusive, ALDH1A1 block inconclusive (no result: HPGD block, Lamin A splicing)
Cc1ccc(NC(=O)c2cc(C)n(-c3cccc(C)c3)c2C)cc1	ALDH1A1 block inconclusive, HPGD block 25µM, Lamin A splicing inconclusive (no result: HTT cytoprotect)
S=C(Nc1cc(Cl)ccc1Cl)Nn1cnnc1	none (no result: ALDH1A1 block, HPGD block, Lamin A splicing)
CC1(C)C(c2ccco2)=[N+]([O-])C2(CCCCC2=O)N1O (stereo unspecified)	none
CCN(C(=O)COC(=O)c1ccc(S(=O)(=O)N2CCCc3ccccc32)cc1)C1CCS(=O)(=O)C1 (stereo unspecified)	none (no result: HPGD block)
C=CCN1C(=O)C2C3C=CC(C2C1=O)C1C2C(=O)N(CC=C)C(=O)C2C31 (stereo unspecified)	ALDH1A1 block 0.708µM (no result: HPGD block, Lamin A splicing)
CC(C(=O)Nc1ccccc1-c1ccccc1)N1CCN(S(=O)(=O)c2ccccc2)CC1 (stereo unspecified)	ALDH1A1 block inconclusive
CCN(CC)c1ccc(CNS(=O)(=O)c2cc3c(cc2C)NC(=O)CO3)cc1	none (no result: HttQ103 aggreg, HTT cytoprotect, ALDH1A1 block, HPGD block)
CCC(C(=O)Nc1cc(Cl)ccc1OC)c1ccccc1 (stereo unspecified)	ALDH1A1 block 22µM, Lamin A splicing inconclusive (no result: HTT cytoprotect)
Cc1ccccc1CN1CCC(CNc2ncnc3onc(-c4ccc(Cl)cc4)c23)CC1	none (no result: HttQ103 aggreg, HTT cytoprotect, ALDH1A1 block, HPGD block)
S=C1NC2=C(CCCC2)C2(CCCCC2)N1	HttQ103 aggreg inconclusive, HTT cytoprotect inconclusive, ALDH1A1 block 0.32µM
CCCn1c(-c2ccc(F)cc2)nc2c(N3CCN(C)CC3)nc(C)nc21	ALDH1A1 block inconclusive (no result: HttQ103 aggreg, Lamin A splicing)
Cc1c(C)n(C(=O)CSc2nc3ccccc3[nH]2)c2ccccc12	HTT cytoprotect inconclusive, ALDH1A1 block inconclusive
O=CN1CC(=O)N(c2ccccc2)c2c([nH]c3ccccc23)C1	ALDH1A1 block inconclusive, HPGD block 22.4µM
C/C(Cn1nnc([N+](=O)[O-])n1)=N\NC(=O)c1ccc(O)cc1	none (no result: ALDH1A1 block, HPGD block, Lamin A splicing)
Cc1ccccc1C(=O)/C=C1\NC(=O)CS1	ALDH1A1 block 25µM, HPGD block 16µM, Lamin A splicing inconclusive
Cn1ncc2c(NCCc3ccccc3)nc(Cl)nc21	none (no result: HttQ103 aggreg, Lamin A splicing)
CN1CCN(c2ccc([N+](=O)[O-])cc2/C=N/NC(=O)c2cccc([N+](=O)[O-])c2)CC1	ALDH1A1 block 20µM (no result: HTT cytoprotect)
CS(=O)(=O)Nc1cccc(-c2nccc(-n3ccnc3)n2)c1	HPGD block 18µM (no result: HttQ103 aggreg)
CN(Cc1ccccc1)c1ncc(C=O)s1	ALDH1A1 block 7.08µM (no result: HPGD block, Lamin A splicing)
O=C(Nc1ccc(F)cc1)c1ccccc1	none
CC1(C)CC(=O)C2=C(C1)Nc1ccccc1N=C2	ALDH1A1 block 1.8µM
CS(=O)(=O)Nc1cccc(-c2nc(-n3ccnc3)c3ccccc3n2)c1	HTT cytoprotect inconclusive, Lamin A splicing inconclusive (no result: HttQ103 aggreg, HPGD block)
